Here are results for seven compounds from PubChem BioAssay.

For some of these results: Measured potencies and affinities stand elsewhere. The source made the active and inactive calls.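 The calls were made as follows, unless noted: active = hit in primary screen, with calcium signal over 5 SD above buffer well mean in both duplicates; inactive = the rest.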

For test [1], the system named is TRPC4 beta (transient receptor potential cation channel C4), mouse. The experiment in a line: activators of mouse TRPC4 channel, confirmation, cell-based, Fluo4 calcium, HEK293 TRPC4beta/mu-opioid, duplicates, 10 µM (AID 2426;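 active = fluorescence ratio normalized to control raised more than 50% in primary screen plus both repeat runs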;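 as to activation: percent rise of integrated ratio over buffer wells lacking compound which define 0%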). Conditions: Fluo4 calcium fluorescence, at 10 µM; active compounds read high.
The test system of test [2] is transient receptor potential cation channel C4 beta (TRPC4), mouse. Kind of test: activators of mouse TRPC4 channel, confirmation, cell-based, second round, Fluo4, HEK293 TRPC4beta/mu-opioid, 1 µM (AID 2461;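 active = primary screen active and over 50% activation in each of two duplicate runs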). Particulars: Fluo4 calcium fluorescence, at 1 µM; active compounds read high.
In test [3] the test system is TRPC4 (transient receptor potential cation channel C4 beta), mouse. The experiment in a line: positive allosteric modulators of mouse TRPC4, confirmation, cell-based, second round, Fluo-4, HEK293 TRPC4beta/mu-opioid, 1 µM (AID 2554;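 active = primary screen hit whose fluorescence ratio, in both repeats, exceeds the weak agonist control mean by 3 SD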). Particulars: DAMGO EC20, Fluo-4 calcium flux, at 1 µM; active compounds read high.
The test system of test [4] is TRPC4 beta (transient receptor potential cation channel C4), mouse. Kind of test: positive allosteric modulators of mouse TRPC4, confirmation, cell-based, Fluo-4, HEK293 TRPC4beta/mu-opioid (AID 2555;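 active = primary screen hit whose calcium fluorescence ratio, in both repeats, exceeds the weak agonist control mean by 3 SD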). Conditions: DAMGO EC20, Fluo-4 calcium flux, at 10 µM; active compounds read high.
Test [5] has as its target Short transient receptor potential channel 4 (Mus musculus) (UniProt Q9QUQ5). The experiment in a line: inhibitors of mouse TRPC4 channel, confirmation, cell-based, Fluo4, HEK293 TRPC4beta/mu-opioid (AID 2636;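 active = calcium signal cut by more than 3 SD below the full-agonist control yet still positive, in both repeats and the earlier primary screen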). Particulars: DAMGO, Fluo4 calcium flux, at 10 µM; active compounds read high.
The target is the same in test [6]. The experiment in a line: inhibitors of mouse TRPC4 channel, confirmation, cell-based, second round, Fluo4, HEK293 TRPC4beta/mu-opioid, 1 µM (AID 2637;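 active = calcium signal ratio cut to more than 3 SD under the fully stimulated control mean yet still positive, in both repeats and the primary screen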). Particulars: Fluo4 calcium flux, DAMGO, at 1 µM; active compounds read high.
Test [7] shares this target. Kind of test: TRPC4 positive allosteric modulators, dose response, cell-based, HEK293 TRPC4/mu-opioid, Fluo-4 calcium, EC20 DAMGO (AID 434941;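 active = earlier screen potentiator hit that boosts the TRPC4 ion channel at some dose, with a dose response; inactive = no potentiation, no dose response, or not a prior hit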;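 also: calcium entry triggered by an EC20 dose of DAMGO at the co-expressed mu-opioid receptor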).
Test [8] has the same target. Kind of test: mouse TRPC4 channel inhibitors, dose response, cell-based, HEK293 TRPC4/mu-opioid, Fluo-4 calcium (AID 434942;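 active = primary screen inhibitor hit that blocks the TRPC4 channel at some tested dose, yielding a dose curve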).
Test [9] has as its target Short transient receptor potential channel 6 (Mus musculus) (UniProt Q61143). Kind of test: inhibition of mouse TRPC6 channel, confirmation, selectivity assay for TRPC4 inhibitor project, cell-based, HEK293, membrane potential dye, duplicate (AID 434948;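 active = active in primary screen and both duplicates, each dropping signal beyond three positive-control SD with fluorescence still positive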). Particulars: HEK293 TRPC6, membrane potential dye fluorescence, at 10 µM, stimulated with maximal-effect acetylcholine; active compounds read high.

For test [10] the target is unchanged. The experiment in a line: activation of mouse TRPC6 channel, confirmation, selectivity assay for TRPC4 activator project, cell-based, HEK293, membrane potential dye, duplicate (AID 434950;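 active = membrane potential signal rise above negative control mean plus 3 SD in both duplicates, also active in the earlier TRPC4 screen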;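 as to activation: 0% = buffer only wells and 100% = acetylcholine maximal-effect wells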). Particulars: HEK293 TRPC6, membrane potential fluorescence, at 10 µM; active compounds read high.
Test [11] has the same target. Kind of test: TRPC6 potentiation by TRPC4 potentiator hits, confirmation, selectivity assay for TRPC4 potentiator project, HEK293 cells, membrane potential dye, duplicate (AID 434952;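 active = compound raising the membrane signal above positive-control mean plus 3 SD in both repeats, and a primary screen hit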). Particulars: HEK293 TRPC6, membrane potential dye fluorescence, at 10 µM, maximal acetylcholine added after compound; active compounds read high.
The target of test [12] is Short transient receptor potential channel 4 (Mus musculus) (UniProt Q9QUQ5). The experiment in a line: calcium flux activators in TRPC4/5HT1a cells, counter-screen for TRPC4 activator project, cell-based, second counter screen, HEK293 TRPC4/5HT1a, Fluo-4 (AID 434977;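 active = calcium signal rise above buffer-control mean plus 5 SD in both duplicates, and also a hit in the primary screen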;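 as to activation: plate controls were assay buffer for no effect and maximal serotonin response for full effect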). Particulars: Fluo-4 calcium flux, at 10 µM; active compounds read high.
Chain of Short transient receptor potential channel 4 (Mus musculus) (Q9QUQ5 whole entry, looked up): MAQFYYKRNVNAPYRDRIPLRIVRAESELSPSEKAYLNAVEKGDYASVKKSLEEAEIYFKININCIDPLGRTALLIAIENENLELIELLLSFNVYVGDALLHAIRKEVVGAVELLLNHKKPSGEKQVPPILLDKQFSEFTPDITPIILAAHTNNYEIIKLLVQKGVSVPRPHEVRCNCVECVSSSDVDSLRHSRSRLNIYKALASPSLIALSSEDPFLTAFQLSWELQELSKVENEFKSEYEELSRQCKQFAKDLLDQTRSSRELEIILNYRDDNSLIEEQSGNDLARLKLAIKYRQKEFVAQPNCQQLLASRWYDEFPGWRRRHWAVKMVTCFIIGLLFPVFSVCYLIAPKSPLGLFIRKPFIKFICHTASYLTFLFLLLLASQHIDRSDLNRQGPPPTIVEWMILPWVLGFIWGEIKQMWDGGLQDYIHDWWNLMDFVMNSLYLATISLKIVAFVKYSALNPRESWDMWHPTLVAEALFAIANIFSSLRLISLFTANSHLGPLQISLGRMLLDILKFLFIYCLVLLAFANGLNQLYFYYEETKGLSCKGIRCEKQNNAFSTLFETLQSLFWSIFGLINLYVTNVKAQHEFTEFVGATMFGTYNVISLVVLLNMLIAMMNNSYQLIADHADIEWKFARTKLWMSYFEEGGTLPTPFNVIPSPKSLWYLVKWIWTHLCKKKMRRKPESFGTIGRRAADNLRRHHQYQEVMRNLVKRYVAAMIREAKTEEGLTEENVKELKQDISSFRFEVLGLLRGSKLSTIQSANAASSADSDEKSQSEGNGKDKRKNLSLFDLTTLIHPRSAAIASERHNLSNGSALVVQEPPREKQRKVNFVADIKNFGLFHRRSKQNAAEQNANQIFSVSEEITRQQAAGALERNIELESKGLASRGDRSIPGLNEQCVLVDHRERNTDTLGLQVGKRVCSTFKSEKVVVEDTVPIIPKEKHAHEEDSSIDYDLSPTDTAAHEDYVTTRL
Test [13] is described as follows: calcium flux inhibitors in TRPC4/5HT1a cells, confirmation, counter-screen for TRPC4 inhibitor project, cell-based, second counter screen, HEK293 TRPC4/5HT1a, Fluo-4 (AID 434978;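 active = primary screen active whose calcium signal fell more than 3 SD beyond the full-serotonin control mean in both duplicate plates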;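 also: serotonin given first at submaximal then at maximal dose after compound preincubation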). Particulars: Fluo-4 calcium flux, at 10 µM, serotonin added to trigger calcium flux; active compounds read high.
Test [14] has as its system TRPC4 (mouse), co-expressed with 5HT1a in HEK293. Kind of test: calcium flux potentiators in TRPC4/5HT1a cells, confirmation, counter-screen for TRPC4 potentiator project, cell-based, second counter screen, HEK293 TRPC4/5HT1a, Fluo-4 (AID 434979;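 active = signal rise over 3 SD above mean of control wells given weak agonist, in both repeats and first screen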). Particulars: Fluo-4 calcium flux, at 10 µM, serotonin added at its EC20 dose; active compounds read high.
Test [15] can be described thus: calcium flux activation in mu-opioid HEK293 cells, confirmation, counter-screen for TRPC4 activator project, cell-based, HEK293 mu-opioid receptor line (AID 449723).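 Also: counter screen cells carry the mu-opioid receptor alone and lack TRPC4.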 Conditions: Fluo-4 calcium fluorescence, at 10 µM; active compounds read high.
The nature of test [16]: calcium flux enhancement in mu-opioid HEK293 cells, confirmation, counter-screen for TRPC4 allosteric potentiator project, cell-based, HEK293 mu-opioid receptor line (AID 449724;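 active = calcium signal rise more than 3 SD above the low-dose agonist control mean, in both duplicate plates and the primary screen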). Particulars: Fluo-4 calcium flux, at 10 µM, compound added before EC20 DAMGO stimulus; active compounds read high.
The target of test [17] is Short transient receptor potential channel 4 (Mus musculus) (UniProt Q9QUQ5). Kind of test: mouse TRPC4 channel activators, dose response, cell-based, HEK293 TRPC4/mu-opioid, Fluo-4 calcium (AID 434937;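 active = primary screen activator hit with a dose response curve and TRPC4 channel activation at any tested dose; inactive = no activation, no dose response, or not a primary hit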).
The nature of test [18]: thallium flux activation in parental CHO cells, counter-screen for KCNQ1 potentiator project (AID 493006;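 active = duplicate-averaged activation above buffer control mean plus 5 SD of those controls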;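 also: fluorescence ratio of max minus min over baseline after K+ and Tl+ depolarization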). Conditions: parental CHO-K1 cells, FluxOR thallium flux, at 10 µM; active compounds read high.
In test [19] the target is Potassium voltage-gated channel subfamily KQT member 1 (Homo sapiens) (UniProt P51787). The experiment in a line: KCNQ1 potassium channel potentiators, confirmation, FluxOR thallium flux, CHO cells, duplicates (AID 493007;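 active = potentiation averaged over duplicate wells exceeding buffer-only control mean by more than 3 SD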;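 also: 0% = buffer-only wells and 100% = R-L3 activator control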). Particulars: KCNQ1 cell line, FluxOR thallium flux fluorescence, at 10 µM; active compounds read high, % of reference activator effect, buffer zero.
Chain of Potassium voltage-gated channel subfamily KQT member 1 (Homo sapiens) (P51787 whole entry, looked up): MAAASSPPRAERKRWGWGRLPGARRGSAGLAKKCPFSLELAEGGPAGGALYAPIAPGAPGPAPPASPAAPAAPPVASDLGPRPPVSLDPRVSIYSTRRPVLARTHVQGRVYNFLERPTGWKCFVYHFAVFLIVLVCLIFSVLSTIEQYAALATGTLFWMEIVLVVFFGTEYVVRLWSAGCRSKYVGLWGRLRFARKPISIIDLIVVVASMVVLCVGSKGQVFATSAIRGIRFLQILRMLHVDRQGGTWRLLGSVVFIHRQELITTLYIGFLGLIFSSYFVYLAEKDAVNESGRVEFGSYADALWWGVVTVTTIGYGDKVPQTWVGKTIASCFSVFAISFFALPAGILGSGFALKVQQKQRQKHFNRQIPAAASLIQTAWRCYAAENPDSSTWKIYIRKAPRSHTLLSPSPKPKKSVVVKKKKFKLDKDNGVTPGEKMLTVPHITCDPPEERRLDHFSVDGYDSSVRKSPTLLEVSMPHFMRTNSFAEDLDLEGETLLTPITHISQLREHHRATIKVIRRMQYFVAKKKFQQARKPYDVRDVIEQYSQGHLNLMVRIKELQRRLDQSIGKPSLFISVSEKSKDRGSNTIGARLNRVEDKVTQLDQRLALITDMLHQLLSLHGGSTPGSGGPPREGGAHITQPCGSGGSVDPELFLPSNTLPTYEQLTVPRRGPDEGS
In test [20] the target is Potassium voltage-gated channel subfamily KQT member 2 (Rattus norvegicus) (UniProt O88943). The experiment in a line: rat KCNQ2 channel potentiation, selectivity assay for KCNQ1 potentiator project, KCNQ2-CHO-K1 cells (AID 493009;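 active = mean duplicate potentiation above the buffer control mean plus 5 SD of buffer wells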;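 also: assay conditions were tuned for KCNQ1 rather than KCNQ2 modulators; signal is max minus min fluorescence divided by baseline after thallium stimulus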). Conditions: FluxOR thallium flux fluorescence, at 10 µM; active compounds read high, scaled: buffer 0, activator control 100.
Chain of Potassium voltage-gated channel subfamily KQT member 2 (Rattus norvegicus) (O88943 whole entry, looked up): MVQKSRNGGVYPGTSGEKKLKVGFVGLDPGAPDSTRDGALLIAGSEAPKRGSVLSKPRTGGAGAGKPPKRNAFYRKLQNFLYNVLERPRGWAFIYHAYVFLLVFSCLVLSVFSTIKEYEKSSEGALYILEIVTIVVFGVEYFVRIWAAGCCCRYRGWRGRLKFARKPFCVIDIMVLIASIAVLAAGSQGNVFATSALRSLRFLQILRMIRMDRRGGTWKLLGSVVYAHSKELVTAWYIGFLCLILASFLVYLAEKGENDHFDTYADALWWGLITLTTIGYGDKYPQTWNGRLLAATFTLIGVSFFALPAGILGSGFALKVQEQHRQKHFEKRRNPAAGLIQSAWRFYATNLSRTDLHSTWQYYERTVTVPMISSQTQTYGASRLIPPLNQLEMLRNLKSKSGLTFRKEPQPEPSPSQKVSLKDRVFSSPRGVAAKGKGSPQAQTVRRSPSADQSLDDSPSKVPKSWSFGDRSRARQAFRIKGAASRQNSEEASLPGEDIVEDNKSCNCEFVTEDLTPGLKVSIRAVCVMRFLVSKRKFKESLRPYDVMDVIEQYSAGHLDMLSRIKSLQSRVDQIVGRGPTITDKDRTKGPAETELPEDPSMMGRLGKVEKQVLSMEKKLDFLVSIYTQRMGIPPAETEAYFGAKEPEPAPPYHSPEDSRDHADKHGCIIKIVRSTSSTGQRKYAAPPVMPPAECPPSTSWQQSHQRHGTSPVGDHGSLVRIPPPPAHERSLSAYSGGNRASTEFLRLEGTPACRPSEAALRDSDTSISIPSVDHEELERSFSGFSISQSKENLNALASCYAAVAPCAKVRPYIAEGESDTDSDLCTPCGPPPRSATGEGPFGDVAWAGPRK

Chain of Short transient receptor potential channel 6 (Mus musculus) (Q61143 whole entry, looked up): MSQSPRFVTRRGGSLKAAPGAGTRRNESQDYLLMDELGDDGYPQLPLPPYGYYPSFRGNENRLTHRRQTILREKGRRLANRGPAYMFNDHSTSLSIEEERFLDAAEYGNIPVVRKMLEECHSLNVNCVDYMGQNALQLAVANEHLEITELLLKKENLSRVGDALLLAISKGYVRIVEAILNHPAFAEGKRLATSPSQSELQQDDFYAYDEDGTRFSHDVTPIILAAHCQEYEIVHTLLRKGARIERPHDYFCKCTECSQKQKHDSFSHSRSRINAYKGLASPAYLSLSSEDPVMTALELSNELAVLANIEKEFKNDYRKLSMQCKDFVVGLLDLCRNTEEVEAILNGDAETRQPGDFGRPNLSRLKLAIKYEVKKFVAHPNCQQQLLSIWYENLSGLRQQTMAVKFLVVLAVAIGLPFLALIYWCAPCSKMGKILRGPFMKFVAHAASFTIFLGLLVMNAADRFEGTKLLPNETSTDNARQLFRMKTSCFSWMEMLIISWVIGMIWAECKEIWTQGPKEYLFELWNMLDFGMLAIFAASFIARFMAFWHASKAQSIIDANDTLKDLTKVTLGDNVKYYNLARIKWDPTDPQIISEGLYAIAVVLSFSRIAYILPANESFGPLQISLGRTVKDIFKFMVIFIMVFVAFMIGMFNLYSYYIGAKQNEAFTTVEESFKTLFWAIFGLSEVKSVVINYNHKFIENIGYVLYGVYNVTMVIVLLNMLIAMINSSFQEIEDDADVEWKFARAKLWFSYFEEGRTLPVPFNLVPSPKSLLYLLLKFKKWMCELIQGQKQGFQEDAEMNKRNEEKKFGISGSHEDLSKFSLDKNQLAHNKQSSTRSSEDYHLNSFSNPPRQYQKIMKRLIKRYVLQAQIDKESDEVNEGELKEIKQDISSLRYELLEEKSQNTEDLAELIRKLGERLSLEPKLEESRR

In the case of `CCOc1ccc(S(=O)(=O)Nc2cccc(C(=O)NCC(c3ccccc3)N(C)C)c2)cc1` (stereo not given), the activation in test [1] is 255% (active); in [10] it was 43% (active). For the same compound, the outcome in [2], in test [3], in [4], in test [5], in [6] and in [7] was inactive. For the same compound, the outcome in [8], in test [9], in [11], in [12], in test [13] and in test [14] was inactive. The result in test [15] and in [16] was inactive.
For the compound `CC1=C(C(=O)NCc2ccccc2)C(c2cc(Br)cc(Br)c2OC(C)C)NC(=O)N1` (stereo not given), the outcome in test [1], in test [2], in test [3], in [5], in test [6] and in [17] was inactive. The outcome in test [8], in test [9], in [10], in [11], in [12] and in test [13] was inactive. Besides, the result in [15] and in test [16] was inactive. Further, the potentiation is 28% (active) in test [4] and 11.7% (active) in test [14].
For the compound `COc1ccc(-c2nc(CSCC(=O)NC3CCN(Cc4ccccc4)CC3)c(C)o2)cc1OC`, the values for the activation in test [1], in [10] and in test [12] were 107% (active), 99.5% (active) and 23.1% (active), respectively. Besides, the result in [2], in [3], in test [4], in [5], in test [6] and in test [7] was inactive. Further, the result in test [8], in [9], in [11], in test [13], in test [14] and in test [15] was inactive. Moreover, the result in test [16] was inactive.
For the compound `O=C(Nc1ccccc1)C1=C[C@H](C2CCCCC2)C[C@H](OCc2ccc(CO)cc2)O1`, the outcome in test [1], in test [2], in test [3], in [5], in [6] and in [17] was inactive. Moreover, the result in test [8], in [9], in test [10], in [11], in test [12] and in test [13] was inactive. In addition, the result in test [15] and in [16] was inactive. Further, the values for the potentiation in test [4] and in test [14] were 85% (active) and 124% (active), respectively.
As to `Cc1cccc(/C=N/NC(=O)c2cc(Br)ccc2O)n1`, the outcome in test [1], in test [2], in [5], in test [6], in test [17] and in [8] was inactive. For the same compound, the result in test [9], in test [10], in test [11], in test [12], in [13] and in test [15] was inactive. Further, the outcome in test [16] was inactive. Moreover, the potentiation was 24% (active) in [3]; 46% (active) in test [4]; 100% (active) in test [14]; 48% (active) in test [19]; 182% (active) in [20]. Also, the activation in [18] is 140% (active).
`O=C(Nc1cccc(Cl)c1)N1CCN(C/C=C/c2ccccc2)CC1`: the outcome in test [1], in [2], in test [3], in test [4], in test [5] and in [6] was inactive. Besides, the result in [17], in test [8], in test [9], in test [10], in [11] and in test [12] was inactive. Besides, the result in test [13], in test [15] and in [16] was inactive. In [14], the potentiation was 19.8% (active).
As to `N#CC1=C(N)C(C#N)(C#N)C(c2cccnc2)C2CC(c3ccccc3)CC=C12` (stereo not given), the outcome in test [1], in test [2], in test [3], in test [5], in [6] and in test [17] was inactive. The outcome in test [8], in test [9], in [10], in test [11], in test [12] and in [13] was inactive. For the same compound, the outcome in [15] and in test [16] was inactive. For the same compound, the potentiation in test [4] was 77% (active); in test [14], 9.65% (active).
